{
  "source": "the supplement of paper PMC11417369",
  "note": "± gives the standard deviation of the averaged measurements. Over roughly 25,000 sequences, “ln(normalized median fluorescence intensity)” has its median near 10; the highest 2% begin near 12. The full list was thinned out, with the highest values kept by preference.",
  "data": [
    {"test_system": "PfAP2-G AP2 domain (GST-tagged)", "experiment": "gcPBM binding intensity (ln(normalized median fluorescence intensity)); higher = stronger DNA binding", "how_it_was_run": "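In this array assay, P. falciparum DNA-binding domains with a GST tag, expressed in E. coli, were applied for 1 h to primer-extended double-stranded 36-bp intergenic genomic probes and negative controls on an Agilent 4 × 180k array. Bound protein was visualised with Alexa488 anti-GST antibody at 488 nm. Binding intensity is the highest Masliner-normalised natural-log median intensity across replicate spots of either probe orientation.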", "values": [
      {"sequence": "ATTCTTTTATTTAGTAGTACATTTGTATTTTATTCA [XGTACX_site5790]", "gcPBM binding intensity (ln)": "11.5 ± 0.95"},
      {"sequence": "TTCTTTTTAAATTACACACACATATAAATATGTATA [CACACA_site7618]", "gcPBM binding intensity (ln)": "10.04 ± 0.071"},
      {"sequence": "TATATATGTATGTATTGTACAATTAAAAATATGTAT [XGTACX_site3990]", "gcPBM binding intensity (ln)": "10.8 ± 0.43"},
      {"sequence": "AATATATATATGTGTACACATCCAAAATAGGCATAC [CACACA_site5705]", "gcPBM binding intensity (ln)": "11.7 ± 1.1"},
      {"sequence": "TGTACGAGTCGTAGAGTGCAGTCTGGAGAAACGTAC [GTGCAC_site9682]", "gcPBM binding intensity (ln)": "11 ± 0.47"},
      {"sequence": "CATTATTATTAACATACACACGTGTTATATACCCCC [CACACA_site9365]", "gcPBM binding intensity (ln)": "11 ± 0.61"},
      {"sequence": "GAAAAAGACAAAAGGTGTACAATATGAAATATATAT [XGTACX_site373]", "gcPBM binding intensity (ln)": "11.5 ± 0.86"},
      {"sequence": "TTTATTTATATTTATACACACAAACATAATACTACT [CACACA_site7039]", "gcPBM binding intensity (ln)": "10.3 ± 0.28"},
      {"sequence": "ATTCATAAAAAGAGGTGTACATTAATATAATATATA [XGTACX_site8283]", "gcPBM binding intensity (ln)": "11.5 ± 0.95"},
      {"sequence": "ACATATATATATATATATATATATATATTTATTTAT [CACACA_negctrl_site734]", "gcPBM binding intensity (ln)": "10.2 ± 0.39"},
      {"sequence": "ACAGATATACATAAAAAAAAAATAATTTTACATATA [CACACA_negctrl_site929]", "gcPBM binding intensity (ln)": "9.765 ± 0.049"},
      {"sequence": "GCTAGTTTTTTTTGGCGTACAGTACCGGTTTACTTT [XGTACX_site2606]", "gcPBM binding intensity (ln)": "11.6 ± 1"},
      {"sequence": "TTAAAATTAAAATACGTACACACCTTATCTTTTTGG [CACACA_site7982]", "gcPBM binding intensity (ln)": "11.6 ± 0.81"},
      {"sequence": "TACGAATTAAAAAAGAGTACAAATAAAATATCTACA [XGTACX_site7412]", "gcPBM binding intensity (ln)": "11.3 ± 0.84"},
      {"sequence": "ATGAATATAAAATATACACACTTATATATCGAATGA [CACACA_site6240]", "gcPBM binding intensity (ln)": "9.79 ± 0.13"},
      {"sequence": "GAATGGACGTTAGGGGGTACGTATAAAATTTATCAA [XGTACX_site683]", "gcPBM binding intensity (ln)": "11.7 ± 0.81"},
      {"sequence": "TATGTATTCATATGTTGTACATTATATATAATAAGT [XGTACX_site6589]", "gcPBM binding intensity (ln)": "11.2 ± 0.79"},
      {"sequence": "TATAGGTATGTATGTACACACAAAAAATGGAATATA [CACACA_site7704]", "gcPBM binding intensity (ln)": "11.4 ± 0.76"},
      {"sequence": "TTTTTTTTTTTTTGGGGTACATTTTAATTAATATTA [XGTACX_site4866]", "gcPBM binding intensity (ln)": "11.4 ± 0.86"},
      {"sequence": "ATATGTATTAAGTGTACACATATAATGTATTTTGTT [CACACA_site4177]", "gcPBM binding intensity (ln)": "11.6 ± 0.92"},
      {"sequence": "AGTTTCCATATGAGGTGTACATATATAATTTATTAT [XGTACX_site2369]", "gcPBM binding intensity (ln)": "11.6 ± 0.71"},
      {"sequence": "ATAAATATTTACAAAAGTACACATAACTTTAGATAT [XGTACX_site1685]", "gcPBM binding intensity (ln)": "11.4 ± 0.9"},
      {"sequence": "AGAAAAATTATTTTGCGTACATATTTACAATAAAAA [XGTACX_site2144]", "gcPBM binding intensity (ln)": "11.5 ± 0.75"},
      {"sequence": "ATAATCTGACAAATGTGTACACATATATATATATAT [XGTACX_site2379]", "gcPBM binding intensity (ln)": "11.6 ± 0.97"},
      {"sequence": "TTTTTAATATATAAAGATAATAATAAATAAAATTCA [CACACA_negctrl_site657]", "gcPBM binding intensity (ln)": "9.46 ± 0.12"},
      {"sequence": "TCTGTAGTTTTTTACAGTACTTTTAGGTAATACATA [XGTACX_site7417]", "gcPBM binding intensity (ln)": "11 ± 0.79"},
      {"sequence": "TGTAGTTTTTATTTATGTACGCATAACATAATTTAA [XGTACX_site104]", "gcPBM binding intensity (ln)": "11.6 ± 0.7"},
      {"sequence": "GGTGATATAATATATACATGCACATATATATTATTA [TGCATGCA_site970]", "gcPBM binding intensity (ln)": "9.9 ± 0.042"},
      {"sequence": "AAATGGAAAAGGTGTACACAAAAAAAAGGGAAAAGC [CACACA_site5331]", "gcPBM binding intensity (ln)": "11.7 ± 1.2"},
      {"sequence": "AAAAAAAAATAAAAAAGTACAGGTAAATATATATAT [XGTACX_site5812]", "gcPBM binding intensity (ln)": "11.5 ± 1.2"},
      {"sequence": "AATTTACATATATATTGTACATTTATGTATATATAT [XGTACX_site4186]", "gcPBM binding intensity (ln)": "10.7 ± 0.52"},
      {"sequence": "AAAAAAGAAACAAACACACATACATACAAACAAACA [CACACA_site142]", "gcPBM binding intensity (ln)": "10.3 ± 0.28"},
      {"sequence": "TAGTAGTTATCATTAACATGCAATAATATTATTTAA [TGCATGCA_site178]", "gcPBM binding intensity (ln)": "9.635 ± 0.035"},
      {"sequence": "ATTTTAGAATTTAATACACACAAAAAAAAAAAATTA [CACACA_site3704]", "gcPBM binding intensity (ln)": "10 ± 0.33"},
      {"sequence": "AATCATTTATGGAAAGCATGCTAAATTAGAGTATAC [TGCATGCA_site172]", "gcPBM binding intensity (ln)": "10.03 ± 0.064"},
      {"sequence": "TCCTTAAAATATGGTTGTACGTACATCCTAGGTGTT [XGTACX_site7068]", "gcPBM binding intensity (ln)": "11.7 ± 0.97"},
      {"sequence": "AGGTCTATATAATAAGTGCATTTTTTTTTTTTTTTT [GTGCAC_site9664]", "gcPBM binding intensity (ln)": "10.2 ± 0.26"},
      {"sequence": "ATATTAATATACATATGTACATATATATATATATAT [XGTACX_site7425]", "gcPBM binding intensity (ln)": "11.2 ± 0.62"},
      {"sequence": "AACATATTAATGTACACACACCCACGCACAAACAAA [CACACA_site7320]", "gcPBM binding intensity (ln)": "11.5 ± 0.91"},
      {"sequence": "TGCATGCATTATCATAGTACATATAATGTTGTATAA [XGTACX_site2775]", "gcPBM binding intensity (ln)": "10.7 ± 0.45"},
      {"sequence": "TGTTTACACTTTTTTTGTACACATAATTTTATTTGA [XGTACX_site3760]", "gcPBM binding intensity (ln)": "11.3 ± 0.81"},
      {"sequence": "TAATGTAATACATATTGTACACATACATATATATTT [XGTACX_site7531]", "gcPBM binding intensity (ln)": "11.2 ± 0.71"},
      {"sequence": "TTATAATTTTTCTATTGTACATTTAATAATATATAT [XGTACX_site7326]", "gcPBM binding intensity (ln)": "10.9 ± 0.47"},
      {"sequence": "GAAAAAAATGAAATTAGTACTTATCTTAAATTTTTA [XGTACX_site1018]", "gcPBM binding intensity (ln)": "10.8 ± 0.47"},
      {"sequence": "TATATATTATATATATGTACATAATTCCATGTTTAG [XGTACX_site3943]", "gcPBM binding intensity (ln)": "11.2 ± 0.81"},
      {"sequence": "ATTTATATTACAAAAAGTACACACATAAATAAATAC [XGTACX_site1827]", "gcPBM binding intensity (ln)": "11.6 ± 0.92"},
      {"sequence": "TTATAATAATATAATACATGCATATATATTTAAATA [TGCATGCA_site903]", "gcPBM binding intensity (ln)": "9.62 ± 0.12"},
      {"sequence": "AATGTGTACGCACGCACACACAAAAAAATATATATA [CACACA_site2913]", "gcPBM binding intensity (ln)": "11.6 ± 1.2"},
      {"sequence": "TAATGACAATAAAAATAAATAAATAAAAAAAAAAAA [TGCATGCA_negctrl_site321]", "gcPBM binding intensity (ln)": "9.51 ± 0.59"},
      {"sequence": "TATATTTATTCCTGTTGTACTTTATATTATTTTTTT [XGTACX_site1415]", "gcPBM binding intensity (ln)": "11.3 ± 0.6"},
      {"sequence": "ATAAATATACCAATCGGTACACATTTATACAAACAA [XGTACX_site7484]", "gcPBM binding intensity (ln)": "11 ± 0.64"},
      {"sequence": "AAAAAAAAAAAATGTGCACACGCGTACACCCAAAAA [CACACA_site8614]", "gcPBM binding intensity (ln)": "11.7 ± 0.77"},
      {"sequence": "TATATATATTTTTGAAGTACTTATTACACTAGCATT [XGTACX_site8965]", "gcPBM binding intensity (ln)": "11.2 ± 0.61"},
      {"sequence": "TTTGTCATTTTATTATGTACTCAGCATATAGGGGGG [XGTACX_site505]", "gcPBM binding intensity (ln)": "11.7 ± 0.66"},
      {"sequence": "TTCTAAAAAGGGTGTACACAAACGAATGGAAAATAA [CACACA_site5483]", "gcPBM binding intensity (ln)": "11.6 ± 0.94"},
      {"sequence": "ATATATATGTATGTATGTACACACAAAAAATGGAAT [XGTACX_site7879]", "gcPBM binding intensity (ln)": "11.5 ± 0.79"},
      {"sequence": "TTCTTTTTCCAATTTGCACACCACAAAATTATATAT [CACACA_site2909]", "gcPBM binding intensity (ln)": "10.5 ± 0.28"},
      {"sequence": "GTTAAGAATATATAATGTACTTATTTTAATATAGTA [XGTACX_site6088]", "gcPBM binding intensity (ln)": "11.1 ± 0.84"}
    ]}
  ]
}
